Bioassay records: PubChem, several laboratories
This is a sample that favours compounds with a hit; in the whole collection about 3.5% have one here.
Anthrax LF prot = anthrax lethal factor protease inhibition. P15917. multiplex microsphere protease cleavage assay, LF. inhibition, % at 10 µM. 0.12% of 360,000 active; note: plate controls were buffer without enzyme for full effect and enzyme alone for no effect
Target sequence (P15917 whole entry, looked up): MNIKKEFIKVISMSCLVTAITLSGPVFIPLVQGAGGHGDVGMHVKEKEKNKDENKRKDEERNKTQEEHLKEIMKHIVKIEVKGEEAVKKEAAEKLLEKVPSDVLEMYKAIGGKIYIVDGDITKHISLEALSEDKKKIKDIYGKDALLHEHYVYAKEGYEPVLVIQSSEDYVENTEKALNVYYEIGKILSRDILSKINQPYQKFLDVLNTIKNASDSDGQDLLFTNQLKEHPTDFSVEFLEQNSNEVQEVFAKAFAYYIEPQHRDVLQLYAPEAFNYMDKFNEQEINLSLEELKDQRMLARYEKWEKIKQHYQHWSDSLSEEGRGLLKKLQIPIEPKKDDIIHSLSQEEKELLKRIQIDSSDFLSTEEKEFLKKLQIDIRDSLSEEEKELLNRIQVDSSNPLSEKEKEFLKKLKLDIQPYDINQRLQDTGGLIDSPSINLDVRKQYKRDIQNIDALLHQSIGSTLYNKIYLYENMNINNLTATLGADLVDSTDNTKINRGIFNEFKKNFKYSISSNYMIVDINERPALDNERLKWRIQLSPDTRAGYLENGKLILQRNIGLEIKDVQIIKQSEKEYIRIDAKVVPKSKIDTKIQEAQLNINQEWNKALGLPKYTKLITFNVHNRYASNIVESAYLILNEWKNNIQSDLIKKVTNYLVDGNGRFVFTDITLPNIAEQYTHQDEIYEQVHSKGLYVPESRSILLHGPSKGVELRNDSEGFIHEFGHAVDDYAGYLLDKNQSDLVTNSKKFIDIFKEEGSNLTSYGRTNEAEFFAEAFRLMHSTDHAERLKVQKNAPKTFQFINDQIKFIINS
BoNT A protease = blocks Botulinum neurotoxin A light chain protease; multiplex microsphere protease substrate cleavage, flow cytometry; inhibition, % at 10 µM; 0.17% of 360,000 active; AID 588499; note: plate controls were buffer without enzyme for full effect and enzyme alone for no effect
Autofluor counter = flagged as autofluorescent in microsphere protease counterscreen; compound autofluorescence counterscreen, microsphere flow cytometry; hits give high values; fluorescence intensity (test concentration not listed); 3.1% of 360,000 active; in the data active = fluorescence intensity above about 16000; inconclusive = no clear call, values can overlap the other calls
BoNT F protease = BoNT F light chain protease inhibition. Multiplex microsphere protease cleavage assay, flow cytometry. inhibition, % at 10 µM. 0.22% of 360,000 active. AID 588497; in the data active = inhibition above about 35%, passing the limit was not always enough; inconclusive = no clear call, values can overlap the other calls; note: plate controls were buffer without enzyme for full effect and enzyme alone for no effect
BJeLR viability = BJeLR cell viability loss; 0.17% of 300,000 active; BJeLR (HRASV12) viability, CellTiter-Glo ATP luminescence, 48 h; inhibition, % (test concentration not listed); AID 1554; in the data active = inhibition above about 50%; inconclusive = no clear call, values can overlap the other calls
* = called active by the depositor; ? = inconclusive; nt = not tested or not shown. Cut-off read from the data, not from the text of the source, unless noted: active = inhibition above about 30%; inconclusive = no clear call, values can overlap the other calls; inactive = below that.

SMILES	Anthrax LF prot	BoNT A protease	Autofluor counter	BoNT F protease	BJeLR viability
CCC(=O)N(CCc1ccccc1)Cc1cc2cc(OC)ccc2[nH]c1=O	-2	-1	4673	-1	6
Cc1cc(C)c2c(N)c(C(=O)NN3CC(=O)N(c4ccccc4)CC3=O)sc2n1	1	0	5498	0	-5
Cc1cc(C(F)F)n2ncc(C(=O)NCc3ccccc3F)c2n1	-2	0	2503	4	-4
COc1ccc(NC(=O)C2CC(=O)NC(Nc3cccc(C)c3)=N2)cc1 (stereo unspecified)	0	-1	4406	-21	5
COc1ccc(C(=O)NCC(=O)O)cc1	-4	-2	17003*	-8	3
Cc1cc(/C=N/NC(=O)c2ccncc2)c(C)n1-c1ccccc1	-1	0	1993	-4	3
O=C(O)CCc1nn2c3ccccc3n(CC(=O)c3ccccc3)c2nc1=O	-1	1	22951*	0	10
O=C(NCCCN1CCOCC1)c1c(F)c(F)c(F)c(F)c1F	-2	-1	6552	-4	2
CCOC(=O)c1c(NC(=O)COC(=O)C2CCC2)sc(C(=O)N(C)C)c1C	0	-8	7915	-13	nt
CC(C)N(Cc1ccccc1)C(=O)c1cnc2n(c1=O)CCS2	-5	1	6320	2	6
Cc1ccccc1C(NC(=O)C1CCN(Cc2ccc(Oc3ccccc3)cc2)CC1)c1ccsc1 (stereo unspecified)	-6	-1	3986	-13	nt
CCCC(=O)Nc1ccc(Oc2ccc(NC(=O)CCC)cc2)cc1	0	?	19816*	-2	7
Cc1cc(Cl)ccc1OCC(=O)N1C(C)CCCC1C (stereo unspecified)	-7	-4	24242*	-4	0
O=C(NC(Nc1nc2ccc([N+](=O)[O-])cc2s1)(C(F)(F)F)C(F)(F)F)c1ccccc1Cl	2	0	2549	-4	60*
Cc1cc(C(=O)NCc2cc(C)n(C)n2)sc1-c1ccccc1	-9	3	18215*	3	11
CCCCOC(=O)c1ccc(-c2ccc(/C=N/NC(=S)NCC)o2)cc1	4	?	16266*	3	17
Cc1cc(NCCCn2ccnc2)n2ncc(-c3ccc(Cl)cc3)c2n1	-8	?	22244*	-2	-4
Cc1ccc(Cn2ccc(NC(=O)c3cc(-c4ccc(Br)cc4)on3)n2)cc1	-2	-3	16876*	-5	1
CC(=O)Nc1ccc(S(=O)(=O)NC2(C(F)(F)F)NC(=O)N(C3CCCC3)C2=O)cc1 (stereo unspecified)	-2	0	22547*	-2	4
Cc1cc(C(=O)Nc2ccc3c(c2)OCCO3)c(C)o1	-3	-1	3938	-16	2
CON(C)C(=O)Nc1ccc(Cl)cc1	-5	-2	16992*	-4	0
O=C(CCC(=O)N1CCc2ccccc2C1)N1CCN(S(=O)(=O)c2ccccc2)CC1	-8	0	10843	-7	-3
CCN(CC)C(=O)c1ccc2nc([C@@H]3O[C@H](CO)[C@H](O)[C@H](O)[C@H]3O)[nH]c2c1	1	0	3554	4	nt
Cc1cc(C)n2c(SCC(O)=C(C#N)c3nc4ccccc4[nH]3)nnc2n1	3	1	2831	2	nt
O=C1CN(C(=O)COC(=O)CCc2ccccc2O)c2ccccc2N1	-3	-4	6658	-10	nt
SMILES	Anthrax LF prot	BoNT A protease	Autofluor counter	BoNT F protease	BJeLR viability
CCOCCCNC(=O)c1cc2sc(Cl)cc2n1CC	-10	?	18115*	-15	-2
Cc1nc(NCc2ccco2)[nH]c(=O)c1CCC(C)C	1	3	21901*	5	6
CN1C=CC2=C(C#N)C(N)C(C#N)(C#N)[C@H](c3ccccc3)[C@H]2C1 (stereo partly specified)	0	0	16327*	0	2
CCCn1c(SCC(=O)N2CCCC2)nc2c1c(=O)n(C)c(=O)n2C	-3	?	22149*	-1	-2
CN(C)c1nc(N)nc(CSc2nnnn2-c2ccc(F)cc2)n1	1	0	23095*	2	-1
CN(CCCC(=O)NC1CC(C)(C)NC(C)(C)C1)S(=O)(=O)c1ccc([N+](=O)[O-])cc1	6	0	4803	0	-1
Cn1c(=O)[nH]c(=O)c2c1nc(OC(=O)c1ccccc1)n2CC(O)COc1ccc(F)cc1 (stereo unspecified)	1	-1	16708*	-4	2
CCCCNC(=O)C[C@@H]1C[C@@]2(C(=O)OCC)CCC=C2N(CCC2=CCCCC2)C1=O	-3	0	4508	-6	nt
COC(=O)c1cc(C(=O)N2CCc3ccccc32)cc([N+](=O)[O-])c1	6	-1	4301	-24	-6
CC(=O)c1cc2cccc(OC3(C)CCN(Cc4ccc(-c5ccccn5)cc4)C3)c2o1 (stereo unspecified)	-4	0	3893	-3	nt
CCN(CC)CCNC(=O)c1ccc2c(=O)n(C3CCCC3)c(=S)[nH]c2c1	-1	0	20853*	1	-9
Cc1ccc(N(C)C(=O)c2ccc(CNc3c(N4CCC(C)CC4)c(=O)c3=O)cc2)cc1	-1	0	5830	-2	-11
Cc1cc(=O)[nH]c(SCCCOc2ccccc2Cl)n1	-1	-2	20446*	-1	-6
CCC(=O)NC1(C(F)(F)F)C(=O)Nc2c1c(=O)n(C)c(=O)n2C (stereo unspecified)	-2	0	23514*	0	-3
CC1CC(=O)N(CCc2ccccc2)C(=O)C1	5	0	2874	-3	nt
COc1nc(OC)nc(N2CCC(C(=O)NCc3ccco3)CC2)n1	0	2	19494*	2	3
COc1ccc(OC)c(C2C3=C(COC3=O)Nc3cc4c(cc32)OCO4)c1 (stereo unspecified)	-9	6	19754*	7	12
O=C(COc1ccc(F)cc1Br)Nc1ccccc1N1CCCC1	-4	0	3795	-3	nt
CC(=O)N1CCN(C(=O)c2ccco2)CC1	2	5	3716	-4	-6
CCCNC(=O)c1cc(C2CCCCN2S(=O)(=O)Cc2cccc(C(F)(F)F)c2)on1 (stereo unspecified)	-5	-1	3931	-4	nt
COCCN1C[C@@H](CO)O[C@@H](n2cnc3c(NCc4ccco4)ncnc32)C1	-9	0	2858	5	nt
COc1ccc(Cc2c(-c3cccc(Br)c3)nc3ccc(Br)cn23)c(C)c1	12	8	4327	7	nt
Cc1c(NC(=O)NCc2ccccc2)c(=O)n(-c2ccccc2)n1C	-2	2	22336*	2	-4
COc1cccc(C(C)(O)c2nc(-c3cnn(C)c3)cs2)c1 (stereo unspecified)	-2	0	3851	-6	nt
